This note sets out measurements from the supplement of paper PMC6279402.

Counter-ions that a name gives are not always drawn. ± gives the standard deviation of the averaged measurements.

The test deals with A549. As to the kind of experiment: relative viability (normalised to negative control = 1, bortezomib = 0) (fraction); higher = less cytotoxic. The conditions noted are these: inflammatory serum-free RHB-A with cytokines + LPS; 5 d + 24 h CellTiter-Blue; compound 30 nM; GSK126 pretreatment: 5 uM GSK126. (Resazurin is reduced to fluorescent resorufin, in cell work by metabolically active cells.)
In the case of `Cc1c2oc3c(C)ccc(C(=O)N[C@@H]4C(=O)N[C@H](C(C)C)C(=O)N5CCC[C@H]5C(=O)N(C)CC(=O)N(C)[C@@H](C(C)C)C(=O)O[C@@H]4C)c3nc-2c(C(=O)N[C@@H]2C(=O)N[C@H](C(C)C)C(=O)N3CCC[C@H]3C(=O)N(C)CC(=O)N(C)[C@@H](C(C)C)C(=O)O[C@@H]2C)c(N)c1=O` [Dactinomycin], the relative viability was -0.00158 ± 0.00097. For `N#C/C(=C/c1ccc(O)c(O)c1)C(=O)NCc1ccccc1` [AG-490; Tyrphostin AG 490], the relative viability was 0.914 ± 0.15. Take `C[C@@H](CN1CC(=O)NC(=O)C1)N1CC(=O)NC(=O)C1` [Dexrazoxone; Dexrazoxane]: the relative viability is 0.828 ± 0.054. For `CC(C)(C)Cn1c(N)nc2ccc(-c3[nH]c(C(C)(C)C)nc3-c3ccc(F)cc3)nc21`, the relative viability is 1.11 ± 0.14. As for `CNC(=O)c1cc(Oc2ccc(NC(=O)Nc3ccc(Cl)c(C(F)(F)F)c3)c(F)c2)ccn1` [Regorafenib; BAY 73-4506(Regorafenib)], the figure is 0.913 ± 0.055; as for `Cc1ccc(NC(=O)c2ccc(CN3CCN(C)CC3)cc2)cc1Nc1nccc(-c2cccnc2)n1`, 0.902 ± 0.12; as for `Nc1nccc(Oc2ccc(NC(=O)c3c[nH]cc(-c4ccc(F)cc4)c3=O)cc2F)c1Cl`, 0.87 ± 0.13. For the compound `Cc1cccc(-c2[nH]c(C(C)(C)C)nc2-c2ccc3nccnc3c2)n1`, the relative viability turned out to be 0.848 ± 0.048. As for `NC(N)=NC(N)=NCCc1ccccc1` [Phenformin hydrochloride], the figure is 0.897 ± 0.13. As for `O=c1c(O)c(-c2ccc(O)c(O)c2)oc2cc(O)cc(O)c12` [QUERCETIN; Quercetin(Sophoretin); Quercetin dihydrate], the figure is 0.89 ± 0.032; as for `CC(C)CC(=O)Nc1n[nH]c2c1CN(C(=O)C1CCN(C)CC1)C2(C)C`, 0.84 ± 0.097. As for `Nc1nc(Nc2ccc(S(N)(=O)=O)cc2)nn1C(=O)c1c(F)cccc1F`, the figure is 0.96 ± 0.1; as for `CS(=O)(=O)c1ccc(C(=O)Nc2ccc(Cl)c(-c3ccccn3)c2)c(Cl)c1` [Vismodegib], 0.993 ± 0.058; as for `COc1cc([C@@H]2c3cc4c(cc3[C@@H](O[C@@H]3O[C@@H]5CO[C@@H](C)O[C@H]5[C@H](O)[C@H]3O)[C@H]3COC(=O)[C@H]23)OCO4)cc(OC)c1O` [Etoposide], 0.938 ± 0.081. Take `O=C(NC[C@H](O)CO)c1ccncc1Nc1ccc(I)cc1F`: the relative viability amounted to 0.247 ± 0.056. Turning to `O=C1NC(=O)/C(=C/c2ccc(-c3ccc(F)cc3O)o2)S1`, the relative viability was 0.977 ± 0.15. `CNC(=O)Nc1ccc(-c2nc(N3CC4CCC(C3)O4)c3cnn(C4CCC5(CC4)OCCO5)c3n2)cc1`: the relative viability was found to be 0.424 ± 0.074. As for `CC(=O)O[C@H]1C(=O)[C@@]2(C)[C@H]([C@H](OC(=O)c3ccccc3)[C@]3(O)C[C@H](OC(=O)[C@H](O)[C@@H](NC(=O)c4ccccc4)c4ccccc4)C(C)=C1C3(C)C)[C@]1(OC(C)=O)CO[C@@H]1C[C@@H]2O` [Paclitaxel; Taxol], the figure is 0.391 ± 0.044; as for `CS(=O)(=O)CCNCc1ccc(-c2ccc3ncnc(Nc4ccc(OCc5cccc(F)c5)c(Cl)c4)c3c2)o1` [Lapatinib ditosylate; Lapatinib; Lapatinib Ditosylate], 0.811 ± 0.091; as for `CC[C@H](Nc1ncnc2nc[nH]c12)c1nc2cccc(F)c2c(=O)n1-c1ccccc1`, 0.899 ± 0.11. Consider `COc1cccc(-c2cc(=O)c3ccccc3o2)c1N`, for which the relative viability amounted to 0.734 ± 0.07. `CN(C)/N=N/c1[nH]cnc1C(N)=O` [Dacarbazine]: the relative viability is 0.931 ± 0.18. Turning to `O=NN(CCCl)C(=O)NC1CCCCC1` [Lomustine, CCNU; Lomustine], the relative viability is 0.967 ± 0.15.

Take `Cc1c(NC(=O)OC[C@@H]2COCCN2)cn2ncnc(Nc3ccc4c(cnn4Cc4cccc(F)c4)c3)c12`: the relative viability turned out to be 0.806 ± 0.16. As for `CCCNC(=O)Nc1ccc(Oc2ncnc3cc(OC)c(OC)cc23)cc1Cl`, the figure is 0.713 ± 0.055; as for `Cc1cc(Nc2cc(N3CCN(C)CC3)nc(Sc3ccc(NC(=O)C4CC4)cc3)n2)n[nH]1`, 0.766 ± 0.087; as for `c1cncc(CN2CCC(n3ncc4c(N5CCOCC5)nc(-c5ccc6[nH]ccc6c5)nc43)CC2)c1`, 0.861 ± 0.099. As for `N#Cc1ccc(C(c2ccc(C#N)cc2)n2cncn2)cc1` [Letrozole], the figure is 0.756 ± 0.011; as for `CC(=O)Nc1cccc(-n2c(=O)n(C3CC3)c(=O)c3c(Nc4ccc(I)cc4F)n(C)c(=O)c(C)c32)c1`, 0.144 ± 0.01; as for `Cc1csc(-c2nnc(Nc3ccc(Oc4ncccc4-c4ccnc(N)n4)cc3)c3ccccc23)c1`, 0.692 ± 0.11. For the compound `Clc1ccc(Nc2nnc(Cc3ccncc3)c3ccccc23)cc1` [Vatalanib], the relative viability worked out at 0.822 ± 0.036.

With `Cc1ncc(-c2ccnc(Nc3ccc(S(C)(=O)=O)cc3)n2)n1C(C)C`, the relative viability stood at 0.867 ± 0.072.
